The results in this text go back to PubChem BioAssay AID1645886 (National Center for Advancing Translational Sciences (NCATS), 2021).

Out of some 16,000 compounds screened, about 260 (1.6%) were called active. Inconclusive results (about 14%) are left out. Calls follow the shape of the dose curve; as a rule, active = well fitted inhibition curve with a large enough effect; inconclusive = small, poorly fitted or top-dose-only effect; inactive = no such curve, though single readings can be large or run the other way. The entries come from a sample that favours actives as a whole. Where a call stands in place of a potency, no number is given. Some structures have more than one record in an assay (separate samples or runs), and their calls can disagree. Where a SMILES comes first, the peptide text is derived from it. Bridges are numbered along the chain shown (N, C = ends). [ ]: non-standard residue; d: D form. The star is where a group is joined. X4 = CC[C@H](C)CCCCC(=O)*; Dab = NCC[C@H](N)C(=O)O
Potency is read from the fitted curve at half-maximal effect.

For the assay, the target named is Rap guanine nucleotide exchange factor 4 (Homo sapiens) (UniProt Q8WZA2). Put plainly: Validation qHTS for antagonist of cAMP-regulated guanine nucleotide exchange factor 4 (EPAC2). Also: nearly all actives have a fitted effect of over 40% in size. The conditions noted are these: EPAC2 Rap1B BODIPY-GDP exchange, fluorescence; series mostly up to 112 µM. From the text: Principle Investigator: Xiaodong Cheng Ph.D. The University of Texas Medical Branch, […], TX MLPCN Grant: NS066510 In multi-cellular eukaryotic organisms, the effects of cAMP are transduced by two ubiquitously-expressed intracellular cAMP receptors, the classic protein kinase A/cAMP-dependent protein kinase (PKA/cAPK) and the more recently discovered exchange protein directly activated by cAMP/cAMP-regulated guanine nucleotide exchange factor (EPAC/cAMP-GEF). Both PKA and EPAC are ubiquitously expressed in all tissues, and an increase in intracellular cAMP levels will lead to the activation of both PKA and EPAC. Therefore, careful dissections of the individual role and relative contribution of EPAC and PKA within the overall cAMP signaling in various model systems are critical for further elucidating the mechanism of cAMP signaling. To date no EPAC-specific antagonists and agonist, as well as isoform-specific agonists have been reported, and developing EPAC-specific pharmacological probes to determine the physiological functions that EPAC play in the overall cAMP-mediated signaling remains a major challenge within the research field. Furthermore, identified regulators of EPAC may lead to new mechanism-based therapeutic strategies specifically targeting the EPAC / cAMP-signaling components as EPAC has been implicated to play important roles in major human pathological conditions such as diabetes, heart disease, and cancer. This qHTS will be used to screen the Molecular Libraries Small Molecule Repository (MLSMR) as a concentration-titration series using the NCGC unique quantitative screening (qHTS) platform to find activators for EPAC1. In addition, this assay will also be used as a counterscreen for the EPAC2 qHTS. This fluorescent based assay is developed and validated for EPAC1 that measures exchange using EPAC effector Rap1 complex with BODIPY-GDP, a GDP analog with a tethered fluorophores. Activators are identified by monitoring the change in fluorescence signal as the exchanged free BODIPY-GDP has a reduced fluorescence compared to Rap1-bound BODIPY-GDP. Increase in signal (activation) is the desired outcome for the EPAC1 agonist while no activity in this assay is desired for the EPAC2 agonist counterscreen. Reference: [1] de Rooij, J., Zwartkruis, F. J., Verheijen, M. H., Cool, R. H., Nijman, S. M., Wittinghofer, A., and Bos, J.L. (1998) Nature 396, 474-477.
Rap guanine nucleotide exchange factor 4 (Homo sapiens), sequence (Q8WZA2 whole entry, looked up): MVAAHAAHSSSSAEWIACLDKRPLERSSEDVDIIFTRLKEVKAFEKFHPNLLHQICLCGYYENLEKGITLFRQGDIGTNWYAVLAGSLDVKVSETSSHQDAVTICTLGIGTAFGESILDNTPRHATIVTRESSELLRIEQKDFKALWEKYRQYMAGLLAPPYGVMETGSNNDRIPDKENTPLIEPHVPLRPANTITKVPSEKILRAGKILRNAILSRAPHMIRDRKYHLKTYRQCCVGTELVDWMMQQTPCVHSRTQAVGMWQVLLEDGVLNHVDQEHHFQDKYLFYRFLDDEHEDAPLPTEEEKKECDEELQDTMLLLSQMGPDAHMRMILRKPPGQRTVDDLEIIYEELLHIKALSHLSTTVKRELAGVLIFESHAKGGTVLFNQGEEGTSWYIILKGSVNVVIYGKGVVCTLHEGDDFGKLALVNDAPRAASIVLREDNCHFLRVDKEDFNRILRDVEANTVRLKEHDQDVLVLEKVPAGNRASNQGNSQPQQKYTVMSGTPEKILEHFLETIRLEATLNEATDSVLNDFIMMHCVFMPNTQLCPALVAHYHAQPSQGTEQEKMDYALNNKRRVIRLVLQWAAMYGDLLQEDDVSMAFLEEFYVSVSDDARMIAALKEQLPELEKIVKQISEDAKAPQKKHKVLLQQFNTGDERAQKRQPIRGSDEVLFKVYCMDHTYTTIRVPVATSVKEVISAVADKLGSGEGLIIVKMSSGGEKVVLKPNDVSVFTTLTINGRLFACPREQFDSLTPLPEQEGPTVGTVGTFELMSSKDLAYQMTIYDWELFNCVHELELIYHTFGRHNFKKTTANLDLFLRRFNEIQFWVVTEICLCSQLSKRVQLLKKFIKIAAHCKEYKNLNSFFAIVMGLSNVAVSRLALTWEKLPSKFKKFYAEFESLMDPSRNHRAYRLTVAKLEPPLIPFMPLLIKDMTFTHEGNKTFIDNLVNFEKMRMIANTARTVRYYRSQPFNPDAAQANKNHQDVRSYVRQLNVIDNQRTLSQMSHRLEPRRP
Briefly, three uL of reagents (100 nM EPAC2, 250 nM RAP1B-BODIPY-GDP, 50 uM GDP) were dispensed into a 1536-well Greiner black solid-bottom medium binding assay plate. Controls and test compounds (23 nL) were transferred to the plate via a Kalypsys pin tool equipped with a 1536-pin array. The plates were centrifuged at 1,000 rpm for 15 seconds followed by 5 minute incubation at room temperature. The assay plates were read at 5 minute intervals for 30 minutes in the ViewLux plate reader using 480nm excitation and 540nm emission filters. The results were normalized to the agonist positive control of 6.5 mM cAMP.
Take `Cc1ccc(-c2ncc(Cl)cc2-c2ccc(S(C)(=O)=O)cc2)cn1`: the Potency result was “inactive”. With `C/C=C(\C)C(=O)O[C@H]1CC(C)=C2C(=O)C=C(C)C2[C@@H]2OC(=O)[C@@](C)(OC(=O)C=C(C)C)C21` (some centres undefined), the Potency entry was “inactive”.

Take `O=C1CCC[C@@H]2C[C@@]3(C[C@@H]4CCN1[C@H]24)Nc1ccccc1NC3=NCc1ccccc1`: the Potency entry is “inactive”. As to `COc1ccc(CN2[C@@H](CC(=O)O)c3cc(F)ccc3S2(=O)=O)cc1`, the Potency entry was “inactive”. The entry for `Cc1cc(-c2ccnc(-n3ncc(C(=O)NCCc4ccncc4)c3C)n2)c(C)s1` is “inactive”; for `COc1ncc2nc(-c3ccc(Cl)cc3)c(=O)n(-c3ccccc3)c2n1` it is “inactive”; for `CC(N)(C(=O)O)c1ccc(-c2nn[nH]n2)cc1` (centres undefined) it is “inactive”. The entry for `COCCn1c(=O)c(-c2cc(F)cc(F)c2)nc2cnc(N3CCNCC3)nc21` is “inactive”; for `CC(C)C1=CC2=CC[C@H]3[C@](C)(C(=O)O)CCC[C@]3(C)C2CC1` (some centres undefined) it is “inactive”.

Turning to `Cc1cccc(CNc2ccnc(-c3cccnc3)n2)c1`, the Potency result is “inactive”. In the case of `COc1ccc2[nH]cc(CCNc3ncnc4ccc(-c5ccc(C(=O)N(C)C)cc5)cc34)c2c1`, the Potency entry was “inactive”. Regarding `Oc1cc2c(cc1O)CN(C(=S)NCCc1ccc(Cl)cc1)CCC2`, the Potency is 56.2 µM (active) and inactive. As for `Cn1cccc1C(=O)N1CCC[C@@]2(CCN(Cc3nccs3)C2)C1`, the entry is “inactive”.

As for `CC(C)c1cnc(NC(=O)Cc2ccccc2)s1`, the Potency result is “inactive”. For `C/C=C(/C)C(=O)OC1Cc2c(ccc3ccc(=O)oc23)OC1(C)C` (centres undefined), the Potency entry is “inactive”.

Regarding `O=S(O)CNc1ccc(S(=O)(=O)c2ccc(NCS(=O)O)cc2)cc1`, the Potency result is “inactive”.

Take `CC1(C)C=CC(=O)[C@]2(C)C1CC(=O)[C@]1(C)C2CC[C@@]2(C)C(c3ccoc3)OC(=O)C3OC321` (some centres undefined): the Potency result was “inactive”. The entry for `COc1ccc2c(c1)CCc1cnc(-n3ncc(C(=O)NCCN4CCOCC4)c3C)nc1-2` is “inactive”.

On to `CN1C(=O)CN2CCc3ccccc3C2c2cc(Cl)ccc21` (centres undefined), for which the Potency result is “inactive”. Take `CC[C@H](C)CCCCC(=O)N[C@@H](CCN)C(=O)N[C@H](C(=O)N[C@@H](CCN)C(=O)N[C@H]1CCNC(=O)[C@@H]([C@H](C)O)NC(=O)[C@H](CCN)NC(=O)[C@H](CCN)NC(=O)[C@H](CC(C)C)NC(=O)[C@@H](CC(C)C)NC(=O)[C@H](CCN)NC1=O)[C@@H](C)O` (X4-[Dab]T[Dab][Dab][Dab][dL]L[Dab][Dab][dT]; lactam 4-C): the Potency result was “inactive”. The entry for `O=C1CCN(Cc2ccc(-c3ccccc3)cc2)CCN1Cc1ccccn1` is “inactive”; for `Cn1nccc1C(=O)NCC1CCC2(CCN(Cc3c(O)ccc4ccccc34)CC2)O1` (centres undefined) it is “inactive”; for `COc1ccc2c(c1)NC(=O)C2CC(=O)N1CCOc2c(cc(-c3cnc4ccccc4c3)cc2OC)C1` (centres undefined) it is “inactive”. On to `CN(C)c1ccc(/C=C/c2c3ccccc3nc3ccccc23)cc1`, for which the Potency entry was “inactive”. As for `CC1OC(OCC2OC(Oc3c(-c4ccc(O)c(O)c4)oc4cc(O)cc(O)c4c3=O)C(O)C(O)C2O)[C@@H](O)C(O)C1O` (some centres undefined), the entry is “inactive”; as for `CNc1ncnc2ccc(-c3cccc(NS(C)(=O)=O)c3)cc12`, “inactive”; as for `CO/N=C(\C(=O)N[C@@H]1C(=O)N2C(C(=O)O)=CCS[C@H]12)c1csc(N)n1`, “inactive”.

On to `NNc1nnc(NN)c2ccccc12`, for which the Potency entry was “inactive”. On to `COc1ccccc1N1CCN(C[C@@H]2CN3C(=O)N(C)c4ccccc4C3=N2)CC1`, for which the Potency entry is “inactive”. The entry for `CN(C)c1ncc2nc(-c3ccc(F)cc3)c(=O)n(Cc3ccc(F)cc3)c2n1` is “inactive”. Turning to `N#C/C(=C\c1ccc(O)c(O)c1)C(=O)NCc1ccccc1`, the Potency entry is “inactive”. The entry for `CC(=O)/C(C)=N\O` is “inactive”. As to `O=C(c1cccc(F)c1)N1CCC2(CCCN(Cc3ccncc3)C2)CC1`, the Potency result is “inactive”. As for `COCCNc1ncnc2ccc(-c3ccccc3CN(C)C)cc12`, the entry is “inactive”; as for `CC(=O)OCC(=O)[C@@]1(O)CCC2C3CCC4=CC(=O)CC[C@]4(C)C3C(=O)C[C@]21C` (some centres undefined), “inactive”; as for `CC[C@H](C)CCCCC(=O)N[C@@H](CCN)C(=O)N[C@H](C(=O)N[C@@H](CCN)C(=O)N[C@H]1CCNC(=O)[C@H]([C@@H](C)O)NC(=O)[C@H](CCN)NC(=O)[C@H](CCN)NC(=O)[C@H](CC(C)C)NC(=O)[C@@H](CC(C)C)NC(=O)[C@H](CCN)NC1=O)[C@@H](C)O` (X4-[Dab]T[Dab][Dab][Dab][dL]L[Dab][Dab]T; lactam 4-C), “inactive”.

On to `Cc1cnc(-n2ncc(C(=O)N3CCN(C(C)C)CC3)c2-c2ccco2)nc1-c1ccc(F)cc1`, for which the Potency result was “inactive”. `Cc1cc(C)cc(CN2CCc3nnc(C(NS(C)(=O)=O)C(C)C)n3CC2)c1` (centres undefined): the Potency result is “inactive”. The entry for `COc1ccc(C(=O)N2CCC3(CCCN(C(c4ccccc4)c4ccccc4)C3)CC2)cc1` is “inactive”; for `O=c1ccn([C@@H]2O[C@H](COP(=O)(O)OP(=O)(O)OP(=O)(O)O)[C@@H](O)[C@H]2O)c(=O)[nH]1` it is “inactive”. The entry for `COc1cccc(CN2CCC3(CC2)c2ccccc2[C@@H](NC(=O)c2ccccc2OC)[C@@H]3O)c1` is “inactive”; for `COc1ccc(CN2CCC3(CCC(CNC(=O)c4ccco4)O3)CC2)cc1OC` (centres undefined) it is “inactive”. As to `Cc1ccc(CN2CCCOCCS2(=O)=O)cc1`, the Potency result is “inactive”. As for `CC(C)N1C[C@@H](NCc2ccccc2O)C[C@H]1C(=O)N1CCN(c2cccc(C(F)(F)F)c2)CC1`, the entry is “inactive”. As for `CCC(C)[C@@H](N)C(=O)O` (some centres undefined), the entry is “inactive”; as for `CC1(C)O[C@@H]2C[C@@H]3[C@H]4C[C@@H](F)C5=CC(=O)C=C[C@]5(C)[C@@]4(F)[C@@H](O)C[C@]3(C)[C@]2(C(=O)CO)O1`, “inactive”; as for `Cc1ncc2c(c1CNS(=O)(=O)N(C)C)CCN(C(=O)c1ccccc1F)C2`, “inactive”. As for `COc1ccccc1N1CCN(CCN2C(=O)c3ccccc3C(C)(C)C2=O)CC1`, the entry is “inactive”; as for `COCCn1c(=O)c(-c2cccs2)nc2cncnc21`, “inactive”. In the case of `COCCNc1cc(-c2c(C)noc2C)ncn1`, the Potency entry is “inactive”. As for `Cc1cccc(CNc2cc(-c3ccccc3Cl)ncn2)c1`, the entry is “inactive”; as for `c1cncc(-c2nc(N3CCNCC3)c3ccccc3n2)c1`, “inactive”; as for `COc1ccc(-n2c(CNC(=O)c3cc(C(F)(F)F)ccc3Cl)nnc2SC)cc1`, “inactive”. Turning to `O=C(c1ccco1)N1CCC2(CC1)CCN(c1ncccn1)CC2`, the Potency entry was “inactive”.
